Measured values: PubChem BioAssay (Tox21)
Records with an inconclusive call do not appear. The source made the active and inactive calls. Unless noted, calls come from the whole dose curve; as a rule, active = well fitted curve in the direction sought with a large enough effect in the repeat runs; inconclusive = weak or mixed curves; inactive = no such curve, though single readings can be large; an effect the other way counts as inactive or inconclusive.

Columns and labels:
[1] = qHTS assay for small molecules that induce genotoxicity in human embryonic kidney cells expressing luciferase-tagged ATAD5 (AID 651632); note: nearly all actives have a fitted effect of over 15% in size
Summary of the method: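 Genotoxicity read-out via ATAD5-luciferase: HEK293T cells, 16 hr compound incubation at 37C, Amplite detection.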

[2] = qHTS assay for small molecule agonists of the p53 signaling pathway - cell viability (AID 651633; calls by dose curve;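 note: p53RE-bla HCT reporter cells with a stable beta-lactamase p53 reporter; series mostly up to about 83 µM; nearly all actives have a fitted effect of over 30% in size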)
Summary of the method: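 p53RE-bla cells were treated with compound for 16 hours at 37 C. Cytotoxicity was then measured as CellTiter-Glo luminescence after 30 min at room temperature.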

[3] = qHTS assay for small molecules that induce genotoxicity in human embryonic kidney cells expressing luciferase-tagged ATAD5 - cell viability (AID 651634; calls by dose curve; note: nearly all actives have a fitted effect of over 25% in size)
Summary of the method: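 Live-cell protease activity (CellTiter-Fluor, fluorescence) indicates viability. HEK293T cells with luciferase-tagged ATAD5; 15.5 hr compound treatment at 37C.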

[4] = qHTS assay for small molecule disruptors of the mitochondrial membrane potential - cell viability (AID 720634; calls by dose curve;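 note: human HepG2 liver cancer cells; series mostly up to about 83 µM; nearly all actives have a fitted effect of over 20% in size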)
Summary of the method: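 Human hepatoma HepG2 cells were treated for 1 hr with test chemicals, then given m-MPI dye and CellTiter-Glo. Cell viability reflects luminescence proportional to cellular ATP.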

[5] = qHTS assay for small molecule disruptors of the mitochondrial membrane potential (AID 720635); note: potency is the fitted concentration of half-maximal effect
Summary of the method: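 HepG2 cells exposed to compound 1 hr at 37C, then Mito-MPS dye 30 min. Ratio read of aggregate (540/590 nm) versus monomer (490/535 nm) fluorescence.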

[6] = qHTS assay to test for compound auto fluorescence at 590 nm (red) in HepG2 cells (AID 720674)
Summary of the method: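 HepG2 cells, 2,000 per well in MEM with 10% FBS, attached overnight at 37 C, then got 23 nL compound or DMSO. After 1 hr at 37 C, 5% CO2, red fluorescence was read at 540/590 nm against Rose Bengal sodium as reference.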

[7] = qHTS assay to test for compound auto fluorescence at 460 nm (blue) in HEK293 cells (AID 720678)
Summary of the method: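 After cell attachment (4-5 hr, 37C), compounds were pinned onto HEK293 monolayers in 10% dialyzed FBS medium. The blue channel (405/460 nm) was read following overnight culture. Equivalency was calculated against triamterene.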

[8] = qHTS assay to test for compound auto fluorescence at 590 nm (red) in HEK293 cells (AID 720679)
Summary of the method: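 Plates of HEK293 cells (10% dialyzed FBS) are treated with 23 nL compound or DMSO vehicle after a 4-5 hr attachment period, incubated overnight at 37C, and read for red fluorescence at 540/590nm.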

[9] = qHTS assay to test for compound auto fluorescence at 535 nm (green) in HepG2 cells (AID 720675)
[10] = qHTS assay for small molecule agonists of the p53 signaling pathway (AID 651631; calls by dose curve; note: nearly all actives have a fitted effect of over 15% in size)
Summary of the method: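 We treat p53RE-bla HCT-116 cells with compounds for 16 h at 37 °C, add LiveBLAzer B/G FRET substrate for 2 h at room temperature, and measure fluorescence intensity.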
% is set by controls: 0 for no effect and ±100 for the full control effect.

CC(=O)SCc1ccco1
inactive: Potency [1] | Potency [2] | Potency [3] | Potency [4] | Potency [5] | outcome [6] | Potency [7] | outcome [8]

CC[C@@H]1C[C@H](N(Cc2cc(C(F)(F)F)cc(C(F)(F)F)c2)C(C)=O)c2cc(C(F)(F)F)ccc2N1C(=O)OC(C)C
inactive: Potency [1] | Potency [2] | Potency [3] | Potency [4] | outcome [6] | outcome [9] | Potency [7] | outcome [8]
active: Potency [5] 4.33 µM

CC(C)NCC(O)c1cc(O)cc(O)c1 (stereo not given)
inactive: Potency [1] | Potency [2] | Potency [3] | Potency [4] | Potency [5] | outcome [6] | outcome [9] | Potency [7] | outcome [8]

SC1CCCC1
inactive: Potency [1] | Potency [2] | Potency [3] | Potency [4] | Potency [5] | outcome [6] | outcome [9] | Potency [7] | outcome [8]

Cn1sccc1=O
active: Potency [5] 61.1 µM
inactive: Potency [1] | Potency [2] | Potency [3] | Potency [4] | outcome [6] | Potency [7] | outcome [8]

CC(O)C1CCCCC1 (stereo not given)
inactive: Potency [1] | Potency [2] | Potency [3] | Potency [4] | Potency [5] | outcome [6] | outcome [9] | Potency [7] | outcome [8]

CN1CCN(C2=Nc3ccccc3Sc3ccc(Cl)cc32)CC1
inactive: Potency [10] | Potency [1] | Potency [4] | outcome [6] | outcome [9] | Potency [7]

N#CCCNCCC#N
inactive: Potency [1] | Potency [2] | Potency [3] | Potency [4] | Potency [5] | outcome [6] | outcome [9] | Potency [7] | outcome [8]

Cc1ccccc1N=Nc1ccc(N=Nc2c(O)ccc3ccccc23)c(C)c1
inactive: Potency [1] | Potency [2] | Potency [3] | Potency [4] | Potency [5] | outcome [6] | outcome [9] | Potency [7] | outcome [8]

CC(C)=CCCC(C)CC=O (stereo not given)
inactive: Potency [10] | Potency [1] | Potency [3] | Potency [4] | outcome [6] | Potency [7] | outcome [8]

CN(C)CCCNCCCN
inactive: Potency [1] | Potency [2] | Potency [3] | Potency [4] | Potency [5] | outcome [6] | outcome [9] | Potency [7] | outcome [8]

O=C(O)/C=C/c1cnc[nH]1
inactive: Potency [10] | Potency [2] | Potency [3] | Potency [4] | Potency [5] | outcome [6] | outcome [9] | Potency [7] | outcome [8]

CN(C(=O)CCCOc1ccc2[nH]c(=O)ccc2c1)C1CCCCC1
inactive: Potency [10] | Potency [2] | Potency [3] | Potency [4] | outcome [6] | outcome [9] | Potency [7] | outcome [8]

CC(=O)[C@@]1(O)CC[C@H]2[C@@H]3C[C@H](C)C4=CC(=O)CC[C@]4(C)[C@H]3CC[C@@]21C
inactive: Potency [10] | Potency [1] | Potency [3] | Potency [4] | outcome [6] | Potency [7] | outcome [8]

O=C(O)[C@@H]1[C@H]2C[C@H]3c4[nH]c5ccccc5c4CCN3C[C@@H]2CC[C@@H]1O
inactive: Potency [1] | Potency [2] | Potency [3] | Potency [4] | fluorescence, relative to Rose Bengal [6] 0.127% [at 18.6 µM] | fluorescence, % of fluorescein control [9] 0.513% [at 18.6 µM] | fluorescence, % of triamterene [7] 4.22% [at 18.6 µM]
active: Potency [5] 11.4 µM

CCCCCCCCCCCCCCC1CO1 (stereo not given)
inactive: Potency [10] | Potency [1] | Potency [3] | outcome [6] | Potency [7] | outcome [8]

Cc1occc1S
inactive: Potency [1] | Potency [2] | Potency [3] | Potency [4] | Potency [5] | outcome [6] | outcome [9] | Potency [7] | outcome [8]

C=CCCCCCC
inactive: Potency [10] | Potency [1] | Potency [3] | Potency [4] | Potency [5] | outcome [6] | Potency [7] | outcome [8]

CCCCCCCCCCCCC(=O)O
inactive: Potency [10] | Potency [3] | Potency [4] | Potency [5] | outcome [6] | outcome [9] | Potency [7] | outcome [8]

Cc1ccccn1
inactive: Potency [10] | Potency [2] | Potency [3] | Potency [4] | Potency [5] | outcome [6] | outcome [9] | Potency [7] | outcome [8]

CN(C)CC[C@@H](c1ccc(Br)cc1)c1ccccn1
inactive: Potency [1] | Potency [2] | Potency [3] | Potency [4] | Potency [5] | outcome [6] | outcome [9] | Potency [7] | outcome [8]

C[C@@H](C1=C(CCN(C)C)Cc2ccccc21)c1ccccn1
inactive: Potency [1] | Potency [2] | Potency [3] | Potency [4] | Potency [5] | outcome [6] | outcome [9] | Potency [7] | outcome [8]

O=CNc1ccccc1
inactive: Potency [1] | Potency [2] | Potency [3] | Potency [4] | Potency [5] | outcome [6] | outcome [9] | Potency [7] | outcome [8]

CCCCCCCC/C=C\CCCCCCCC(N)=O
inactive: Potency [1] | Potency [2] | Potency [3] | Potency [4] | outcome [6] | outcome [9] | Potency [7] | outcome [8]
active: Potency [5] 48.5 µM
